In publication PMC4336329 (PLoS ONE, 2015):
About 14,000 (4.5%) of roughly 310,000 compounds showed an effect of 50% or more. The effect is printed as a negative number. Only a selection was taken, and strong results are over-represented in it overall.

These molecules were tested against human ether-à-go-go-related gene (hERG) potassium channel (human, UniProt Q12809) (assay: primary screen, population patch clamp on CHO cells stably expressing hERG; higher = less effect of the substance).
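Also: peak tail current of the secondary pulse compared with the same well before compound.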

human ether-à-go-go-related gene (hERG) potassium channel, sequence (Q12809 whole entry, looked up): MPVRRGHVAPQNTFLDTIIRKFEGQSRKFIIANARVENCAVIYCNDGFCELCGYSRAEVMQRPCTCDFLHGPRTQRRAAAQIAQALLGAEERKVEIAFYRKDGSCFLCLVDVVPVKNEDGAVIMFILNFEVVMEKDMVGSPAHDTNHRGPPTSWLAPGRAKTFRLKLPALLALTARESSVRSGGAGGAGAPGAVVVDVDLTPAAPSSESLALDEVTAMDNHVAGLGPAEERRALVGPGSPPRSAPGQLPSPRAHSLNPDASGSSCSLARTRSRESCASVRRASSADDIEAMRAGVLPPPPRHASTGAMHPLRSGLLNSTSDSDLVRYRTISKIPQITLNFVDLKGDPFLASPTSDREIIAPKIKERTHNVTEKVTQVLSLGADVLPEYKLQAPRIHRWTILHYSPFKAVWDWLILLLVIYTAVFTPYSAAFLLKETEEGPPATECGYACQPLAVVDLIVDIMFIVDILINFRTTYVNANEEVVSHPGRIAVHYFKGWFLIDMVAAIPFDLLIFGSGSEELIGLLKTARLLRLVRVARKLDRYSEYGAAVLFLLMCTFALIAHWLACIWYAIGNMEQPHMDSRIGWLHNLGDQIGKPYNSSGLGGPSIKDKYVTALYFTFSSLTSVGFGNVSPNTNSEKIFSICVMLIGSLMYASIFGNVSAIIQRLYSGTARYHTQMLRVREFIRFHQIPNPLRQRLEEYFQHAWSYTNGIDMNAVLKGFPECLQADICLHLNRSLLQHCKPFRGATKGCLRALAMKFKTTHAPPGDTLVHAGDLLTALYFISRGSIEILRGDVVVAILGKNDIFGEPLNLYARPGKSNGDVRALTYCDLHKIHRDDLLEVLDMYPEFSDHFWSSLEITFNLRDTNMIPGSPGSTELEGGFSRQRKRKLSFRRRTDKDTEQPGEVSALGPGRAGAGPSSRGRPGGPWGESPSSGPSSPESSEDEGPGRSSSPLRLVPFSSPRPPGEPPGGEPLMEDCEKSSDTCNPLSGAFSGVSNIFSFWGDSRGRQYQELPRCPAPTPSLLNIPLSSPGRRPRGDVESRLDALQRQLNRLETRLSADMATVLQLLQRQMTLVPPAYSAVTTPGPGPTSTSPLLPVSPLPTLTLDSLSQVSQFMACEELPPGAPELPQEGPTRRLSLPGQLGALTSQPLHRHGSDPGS

First: Cc1cc(C(=O)N/N=C/c2c[nH]c3ccccc23)cs1
Second: CN(C)C(CNC(=O)CCc1c[nH]c2ccccc12)c1ccccc1 (stereo not shown)
The “hERG current change (%, negative = inhibition) at 10uM” value of the first is lower: -8.33% for the first, -5.7% for the second.

Compared with `CC(Sc1nc2cc([N+](=O)[O-])ccc2n1-c1cccc(C(F)(F)F)c1)C(=O)NC(N)=O` (stereo not shown), `NC(=O)NC(=O)CSc1nc2cc([N+](=O)[O-])ccc2n1-c1cccc(C(F)(F)F)c1` is lower in “hERG current change (%, negative = inhibition) at 10uM” value: 13.6% for the first, -57.7% for the second.

Going from `C=CCNC(=O)NC(=O)CSc1nc2cc([N+](=O)[O-])ccc2n1-c1cccc(C(F)(F)F)c1` to `CCNC(=O)CSc1nc2cc([N+](=O)[O-])ccc2n1-c1cccc(C(F)(F)F)c1`, the “hERG current change (%, negative = inhibition) at 10uM” value falls from 20.8% to -35.8%.

Compared with `NC(=O)CSc1nc2cc([N+](=O)[O-])ccc2n1-c1cccc(C(F)(F)F)c1`, `NC(=O)CSc1nnc(-c2ccccc2Br)n1-c1cccc(C(F)(F)F)c1` is higher in “hERG current change (%, negative = inhibition) at 10uM” value: -69.9% for the first, -11.9% for the second.

First: Cc1ccc(SCC(=O)Nc2cccc(C(=O)NC(C)(C)C)c2)cc1
Second: CCOC(=O)c1cccc(NC(=O)c2ccc(F)cc2F)c1
The “hERG current change (%, negative = inhibition) at 10uM” value of the first is higher: 4.17% for the first, -16.1% for the second.

Going from `O=C(Nc1cc(Cl)ccc1N1CCOCC1)c1cccnc1Cl` to `O=C(OCC(=O)N1CCc2ccccc2C1)c1cccnc1Cl`, the “hERG current change (%, negative = inhibition) at 10uM” value falls from 1.8% to -0.321%.

Compared with `O=S(=O)(c1ccc(N2CCCCCC2)nc1)N1CCCC1`, `N#Cc1c(NC(=O)COC(=O)c2ccc(S(=O)(=O)N3CCCC3)cc2)sc2c1CCCCC2` is lower in “hERG current change (%, negative = inhibition) at 10uM” value: 17.2% for the first, 6.38% for the second.

First: Cc1ccc(S(=O)(=O)N(C)C)cc1[N+](=O)[O-]
Second: COc1ccc(C(=O)C[n+]2cccc(C)c2C)cc1[N+](=O)[O-].[Br-]
The “hERG current change (%, negative = inhibition) at 10uM” value of the first is higher: -4.14% for the first, -13.2% for the second.

First: COc1ccc(CCNC(=O)c2cnccn2)cc1
Second: COc1ccc(CNC(=O)CCOc2ccc(C(C)(C)C)cc2)cc1
The “hERG current change (%, negative = inhibition) at 10uM” value of the first is higher: 10.8% for the first, 8.47% for the second.

Compared with `O=C(C[n+]1cccc2ccccc21)c1ccc(NC(=O)c2ccccc2)cc1.[Br-]`, `O=C(C[n+]1cc2ccccc2c2ccccc21)c1ccccc1.[Br-]` is lower in “hERG current change (%, negative = inhibition) at 10uM” value: 8.45% for the first, -73.8% for the second.

Going from `O=C(C[n+]1cc(Br)cc2ccccc21)c1ccc(F)cc1.[Br-]` to `O=C(C[n+]1cc(Br)cc2ccccc21)c1ccc(Cl)cc1.[Br-]`, the “hERG current change (%, negative = inhibition) at 10uM” value falls from -41.6% to -49.8%.

Going from `O=C(C[n+]1cc(Br)cc2ccccc21)c1ccccc1.[Br-]` to `O=C(C[n+]1cc(Br)cc2ccccc21)c1ccc(Br)cc1.[Br-]`, the “hERG current change (%, negative = inhibition) at 10uM” value falls from -21.7% to -83.3%.

First: Cc1ccc2c(ccc[n+]2CC(=O)c2ccccc2)c1.[Br-]
Second: COc1ccc(C(=O)C[n+]2cc(Br)cc3ccccc32)cc1[N+](=O)[O-].[Br-]
The “hERG current change (%, negative = inhibition) at 10uM” value of the first is higher: -13.1% for the first, -66.3% for the second.

Going from `N#CCc1c(C#N)c(N)nc(N2CCN(S(=O)(=O)c3ccccc3)CC2)c1C#N` to `CCN1CCN(c2nc3ccccn3c(=O)c2/C=C(\C#N)S(=O)(=O)c2ccccc2)CC1`, the “hERG current change (%, negative = inhibition) at 10uM” value falls from -0.357% to -42.3%.

Going from `C=CCn1c(SCC(=O)Nc2cccnc2Cl)nnc1-c1ccccc1F` to `O=C(CSc1nnc(CNC(=O)c2ccco2)o1)Nc1ccccc1`, the “hERG current change (%, negative = inhibition) at 10uM” value rises from -15.5% to 17.2%.

Compared with `COc1cc(C=O)ccc1OCCSc1ccc(C)cc1`, `COc1ccc(C2=NS(=O)(=O)N(C)C(C(=O)NCc3ccc(F)cc3)=C2)cc1OC` is lower in “hERG current change (%, negative = inhibition) at 10uM” value: -3.13% for the first, -59% for the second.

Going from `CCOC(=O)C1=CC[C@H]2c3c(c4ccccc4n3C)C(=O)C1N2S(=O)(=O)c1ccc(C)cc1` to `Cc1ccc(S(=O)(=O)/C(C#N)=C/c2c(N3CCN(C)CC3)nc3ccccn3c2=O)cc1`, the “hERG current change (%, negative = inhibition) at 10uM” value falls from -4.05% to -59.1%.

First: Cc1ccc(C2=NS(=O)(=O)N(C)C(C(=O)NCc3ccco3)=C2)cc1
Second: CN1C(C(=O)NCc2ccco2)=CC(c2ccc(F)cc2)=NS1(=O)=O
The “hERG current change (%, negative = inhibition) at 10uM” value of the first is lower: -58.4% for the first, -34.2% for the second.

Compared with `COc1ccc(C2=NS(=O)(=O)N(C)C(C(=O)NCc3ccco3)=C2)cc1OC`, `COc1ccc(C2=NS(=O)(=O)N(C)C(C(=O)NCc3cccs3)=C2)cc1OC` is lower in “hERG current change (%, negative = inhibition) at 10uM” value: -48.9% for the first, -53.9% for the second.

First: COc1ccc(C2=NS(=O)(=O)N(C)C(C(=O)N(C)Cc3ccccc3)=C2)cc1
Second: COc1ccc(C2=NS(=O)(=O)N(C)C(C(=O)N(C)Cc3ccccc3)=C2)cc1OC
The “hERG current change (%, negative = inhibition) at 10uM” value of the first is lower: -69.9% for the first, -6.75% for the second.

Going from `COc1ccc(CNC(=O)C2=CC(c3ccc(C)cc3)=NS(=O)(=O)N2C)cc1` to `COc1ccc(CNC(=O)C2=CC(c3ccc(OC)cc3)=NS(=O)(=O)N2C)cc1`, the “hERG current change (%, negative = inhibition) at 10uM” value falls from -9.69% to -54.5%.

First: COc1ccc(OC)c(C2=NS(=O)(=O)N(C)C(C(=O)NCc3cccs3)=C2)c1
Second: Cc1ccc(C2=NS(=O)(=O)N(C)C(C(=O)NCc3cccs3)=C2)cc1
The “hERG current change (%, negative = inhibition) at 10uM” value of the first is lower: -28% for the first, -8.57% for the second.

First: COc1ccc(C2=NS(=O)(=O)N(C)C(C(=O)NCc3ccccn3)=C2)cc1
Second: COc1ccc(C2=NS(=O)(=O)N(C)C(C(=O)NC(C)c3ccccc3)=C2)cc1 (stereo not shown)
The “hERG current change (%, negative = inhibition) at 10uM” value of the first is lower: -33.9% for the first, -23.8% for the second.

Going from `CCc1ccc(C2CC(c3ccc(Cl)cc3)n3nc(N)nc3N2)cc1` (stereo not shown) to `Clc1ccc(CSc2ccc(-c3cccnc3)nn2)cc1`, the “hERG current change (%, negative = inhibition) at 10uM” value falls from -10.3% to -48.6%.

Going from `CC(C(=O)N1CCc2ccccc21)N1CCN(S(=O)(=O)c2cccs2)CC1` (stereo not shown) to `CN1CCN(c2nc3ccccn3c(=O)c2/C=C(\C#N)S(=O)(=O)c2ccccc2)CC1`, the “hERG current change (%, negative = inhibition) at 10uM” value rises from -28.8% to -24.9%.

Going from `Cc1ccnc(OC(C(=O)O)C(OCCc2ccccc2)(c2ccccc2)c2ccccc2)n1` (stereo not shown) to `N#C/C(=C\c1c(N2CCN(Cc3ccccc3)CC2)nc2ccccn2c1=O)S(=O)(=O)c1ccccc1`, the “hERG current change (%, negative = inhibition) at 10uM” value falls from 23.2% to 0.944%.

Compared with `CC(=O)Nc1n[nH]c(-c2ccc(C)cc2)c1C`, `Cc1ccc(C2=NS(=O)(=O)N(C)C(C(=O)NCc3ccc(F)cc3)=C2)cc1` is lower in “hERG current change (%, negative = inhibition) at 10uM” value: 4.49% for the first, -28.4% for the second.

Compared with `Cc1ccc(CNS(=O)(=O)CCNC(=O)c2ccccc2)cc1`, `O=C(CSc1nc(NS(=O)(=O)c2ccccc2)cc(=O)[nH]1)Nc1ccc(F)cc1` is higher in “hERG current change (%, negative = inhibition) at 10uM” value: -33.5% for the first, 10.7% for the second.

First: Cc1[nH]nc2c1C(c1cccs1)C(C#N)=C(N)O2 (stereo not shown)
Second: Cc1csc(Nc2ccccc2C(F)(F)F)n1
The “hERG current change (%, negative = inhibition) at 10uM” value of the first is lower: 5.07% for the first, 6.46% for the second.

Compared with `COc1ccc(C2=NS(=O)(=O)N(C)C(C(=O)Nc3ccc4c(c3)OCO4)=C2)cc1`, `COc1ccc(C2=NS(=O)(=O)N(C)C(C(=O)NCc3ccc4c(c3)OCO4)=C2)cc1` is lower in “hERG current change (%, negative = inhibition) at 10uM” value: -4.37% for the first, -63.3% for the second.

Compared with `COc1ccc(CNC(=O)C2=CC(c3ccc(OC)c(OC)c3)=NS(=O)(=O)N2C)cc1`, `COc1ccc(C2=NS(=O)(=O)N(C)C(C(=O)NCc3ccc4c(c3)OCO4)=C2)cc1OC` is lower in “hERG current change (%, negative = inhibition) at 10uM” value: -21.8% for the first, -34.9% for the second.

Compared with `Cc1cc(C)nc(NC(=O)c2ccccc2O)n1`, `CC(C)c1ccc(OCC(=O)Nc2ccc(S(=O)(=O)Nc3ccccn3)cc2)cc1` is lower in “hERG current change (%, negative = inhibition) at 10uM” value: 18.3% for the first, 10.7% for the second.

First: Fc1cccc(Cl)c1CSc1ccc(-c2cccnc2)nn1
Second: Clc1cccc(CSc2ccc(-c3cccnc3)nn2)c1
The “hERG current change (%, negative = inhibition) at 10uM” value of the first is lower: -68.9% for the first, -67.3% for the second.

Going from `O=[N+]([O-])c1cccc(-c2ccc(SCc3cccnc3)nn2)c1` to `O=[N+]([O-])c1cccc(-c2ccc(SCc3ccccn3)nn2)c1`, the “hERG current change (%, negative = inhibition) at 10uM” value rises from -55% to -6.25%.

Going from `c1ccc(CSc2ccc(-c3cccnc3)nn2)nc1` to `c1cncc(CSc2ccc(-c3cccnc3)nn2)c1`, the “hERG current change (%, negative = inhibition) at 10uM” value rises from 6.82% to 9.04%.

Going from `c1ccc(CSc2ccc(-c3cccnc3)nn2)cc1` to `Fc1cccc(Cl)c1CSc1ccc(-c2ccco2)nn1`, the “hERG current change (%, negative = inhibition) at 10uM” value rises from -13.7% to 1.19%.

Compared with `CCCCC1C(C#N)=C(C)NC2=C1C(=O)CC(C)(C)C2` (stereo not shown), `CCOc1ccc(/C(O)=C2/C(=O)C(=O)N(CC3CCCO3)C2c2ccco2)cc1` (stereo not shown) is higher in “hERG current change (%, negative = inhibition) at 10uM” value: -9.68% for the first, 14.2% for the second.

Compared with `Clc1ccc(CNc2ncccn2)cc1`, `O=c1ccnc(Nc2ccc(Cl)cc2)[nH]1` is lower in “hERG current change (%, negative = inhibition) at 10uM” value: 13.5% for the first, -10.3% for the second.

Going from `O=C1NCCN1CCNS(=O)(=O)c1cc(C(F)(F)F)cc(C(F)(F)F)c1` to `N#C/C(=C\c1c(N2CCOCC2)nc2ccccn2c1=O)S(=O)(=O)c1ccccc1`, the “hERG current change (%, negative = inhibition) at 10uM” value falls from 17.2% to -63.2%.

First: CN1CCN(c2nc3ccccn3c(=O)c2/C=C(\C#N)S(=O)(=O)c2ccc(Cl)cc2)CC1
Second: Cc1ccc(S(=O)(=O)/C(C#N)=C/c2c(N3CCCCC3)nc3ccccn3c2=O)cc1
The “hERG current change (%, negative = inhibition) at 10uM” value of the first is lower: -51.9% for the first, -29.9% for the second.

First: N#C/C(=C\c1c(N2CCCCC2)nc2ccccn2c1=O)S(=O)(=O)c1ccccc1
Second: N#C/C(=C\c1c(N2CCN(c3ccccc3)CC2)nc2ccccn2c1=O)S(=O)(=O)c1ccccc1
The “hERG current change (%, negative = inhibition) at 10uM” value of the first is lower: -40.7% for the first, 2.28% for the second.
